In PubChem BioAssay (NCI) one finds growth data, which are given here for 40 molecules.

Molecules are shown by their SMILES. The panel holds about 83,000 compounds, 20% with a hit somewhere; the sample as a whole holds those more often.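 Treatment: one concentration, 48 hours, 96-well format. Scoring: percent growth, with anything below 10 considered active.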 Unmarked numbers belong to inactive results. Activity calls are given as the source filed them.

For the test, the system named is NCI-H226 lung. In words: NCI-60 one-dose screen, 48 h (100 = growth as untreated, 0 = no growth, -100 = all killed). Particulars: 10 µM unless noted. Here is the method:
Growth inhibition of the NCI-H226 human Non-Small Cell Lung tumor cell line is measured as a screen for anti-cancer activity. Cells are grown in 96 well plates and exposed to the test compound for 48 hours. Compounds are tested at a single concentration, which is 10^-5 M for most compounds. The reported endpoint is percent growth (GI% or GIPRCNT), where numbers from 0 - 100% represent growth inhibition, and numbers from -100% - 0 represent cell death. For example, a value of 40 represents 60% growth inhibition. A value of 0 means no net growth occurred over the course of the experiment. A value of -40 indicates 40% of cells at the beginning of the experiment died by the end of the experiment. A value of -100 means all cells are dead at the end of the experiment.
NCI-60 Human Tumor Cell Lines Screen was performed using the standard one-dose NCI protocol, which is described in more detail at https://dtp.cancer.gov/discovery_development/nci-60/default.htm.
Compounds with GIPRCNT values below 10 were considered active. Activity score was based on GIPRCNT using the following formula: […]
Score is 0 for GIPRCNT values of 100 or above, 50 for GIPRCNT values of 0, and 100 for GIPRCNT values of -100.
As for `C=NNc1ccccc1`, the growth is 87.5%.
The same measure for `COc1ccc(NC(=O)c2sc3nc(C)c(C(O)c4ccccc4)cc3c2N)cc1` (stereo not given): 57.9%; for `Cn1cccc1/C=C1\C(=O)Nc2ccccc21`: 104%.
The same measure for `c1ccc2cc(Cn3c[n+](Cc4ccc5ccccc5c4)c4ccccc43)ccc2c1`: 19.6%; for `COc1ccc2cc(Cn3cc[n+](Cc4ccc5ccccc5c4)c3)ccc2c1`: 49.2%.
The same measure for `COc1ccc2c(c1)c(-c1nonc1-c1c[nH]c3ccc(Br)cc13)cn2C`: 84.6%.
In the case of `Cc1cc(C)c(-c2c(O)c(Br)c(-c3c(C)cc(C)c(Br)c3C)c(O)c2Br)c(C)c1Br`, the growth is 52.1%.
The same measure for `COc1ccc2c(c1)c(-c1ccc(-c3cn(C)c4ccc(OC)cc34)[nH]1)cn2C`: 58.8%.
The same measure for `Cc1cc(C(=O)Nc2cc(Nc3ncccc3-c3ncnc4nc[nH]c34)ccc2F)cc(C(F)(F)F)c1`: 39.9%; for `C=CCOC(=O)C1=C(C)NC(=O)NC1c1c(Cl)n(C)c2ccccc12` (stereo not given): 97.8%.
As for `C[C@@H](CO)[C@@H]1CC[C@]2(C(=O)N3CCN(C)CC3)CC[C@]3(C)[C@H](CC[C@@H]4[C@@]5(C)CC[C@H](O)C(C)(C)[C@@H]5CC[C@]43C)[C@@H]12`, the figure is 81.4%; as for `COc1ccc(Cc2nnc(Nc3nc4ccccc4s3)s2)cc1`, 98.3%; as for `CN1CCN(c2ccc(NC(=O)c3cncnc3Nc3ccc4c(ccn4Cc4cccc(F)c4)c3)cc2)CC1`, 85.5%.
Take `O=S(=O)(c1ccccc1)N1CCCN(c2nc(-c3ccccc3)nc3nc(-c4ccccc4)oc23)CC1`: the growth was 109%.
The same measure for `CN(C)c1ccc(C(=NO)c2ccc(N(C)C)cc2)cc1`: 78.5%; for `COc1ccc(C2=CN3CC=CCC3CC2=O)cc1` (stereo not given): 99.9%; for `COc1cc2c(/C=C3\C(=O)Nc4ccccc43)c(C(=O)O)[nH]c2cc1C`: 89.2%.
As for `S=c1[nH]c2cc(Cl)ccc2o1`, the figure is 104%.
The same measure for `Cc1ccccc1CNc1c2ccccc2nc2ccccc12`: 31.5%.
As for `COc1ccc(C2=NN(C(C)=O)C(c3ccc(Oc4ccnc5cc(Cl)ccc45)c(OC)c3)C2)cc1` (stereo not given), the growth is -0.374% (active).
Regarding `CC1=NN(c2ccc(Cl)cc2)CC1(C)N=O` (stereo not given), the growth is 76.9%.
Turning to `CC(=O)c1c(Nc2ccc(F)c(F)c2F)[nH]c2c(F)cc(F)cc2c1=O`, the growth is -15.6% (active).
The same measure for `COc1ccc(/C=C/C(=O)c2cc3c(N)c(C(=O)Nc4ccc(OC)cc4)sc3nc2C)cc1`: 49.4%.
The same measure for `CCCCCCC(CCCC)COC(=O)c1ccc(Cl)cc1` (stereo not given): 92.8%.
As for `C[C@H]1[C@H](C)CC[C@]2(C(=O)O)CC[C@]3(C)C(=CC[C@@H]4[C@@]5(C)C[C@@H](Cc6cn([C@@H]7O[C@H](CO)[C@@H](O)[C@H](O)[C@H]7O)nn6)[C@H](O)C(C)(C)[C@@H]5CC[C@]43C)[C@H]12`, the figure is 94.3%.
For the molecule `CCNc1nc(-c2ccc(F)cc2)c(C#N)c(=O)n1C`, the growth is 55%.
The same measure for `O=C(Nc1cccnc1Nc1ccc(Cl)cc1)c1cn(Cc2ccc(F)cc2)nn1`: 94.2%; for `Cn1ccnc1C(=O)/C=C/c1ccc(C(=O)Nc2ccc(F)cc2)cc1`: 13.8%; for `COc1cc(-c2cc(-c3ccc(Nc4ncnc5cc(Cl)ccc45)cc3)nc(N3CCN(C)CC3)n2)cc(OC)c1OC`: 50.5%.
`CCOC(=O)c1c2c(n3c1NCC3)-c1ccccc1C2=O`: the growth was 99.6%.
The same measure for `Cc1ccc(S(=O)(=O)n2cc(C3C(Cl)C(=O)N3c3ccc(N4CCOCC4=O)cc3)c3ccccc32)cc1` (stereo not given): 72.3%; for `S=c1ssnc1-c1cccs1`: 96.1%; for `CC(=O)N/C(=C1/OC(C(O)C(O)C(O)CO)CN1C)[P+](c1ccccc1)(c1ccccc1)c1ccccc1` (stereo not given): 97.6%.
With `N=C(N)SCc1cccc2c(CSC(=N)N)cccc12`, the growth is 87.9%.
As for `O=C1Nc2ccc(F)cc2/C1=N/c1nnc(Sc2ccccc2)s1`, the figure is 90.7%.
As for `CN1CCN(Cc2ccc(NC(=O)c3cncc(C#Cc4cnn5ccccc45)c3)cc2C(F)(F)F)CC1`, the figure is -11.6% (active).
As to `COc1cc2cc(NCc3ccc(OC(F)F)cc3)nc(C)c2cc1OC`, the growth is 75.5%.
The same measure for `O=C1/C(=C/c2ccccc2[N+](=O)[O-])COc2ccc(O)cc21`: 66.4%; for `COc1cc2c(cc1O)[C@@]1(C)[C@H](c3ccccc3Br)OC(=O)N1CC2`: 83.9%.
The same measure for `CC1=CCC[C@@H]2C1(C)CC[C@H](C)[C@@]2(C)CC1=CC(=O)C(SC(C)(C)C)=CC1=O` (stereo not given in full): 84.7%.
